PubChem BioAssay (Tox21)
Where “and” joins values, the source holds several entries; their conditions need not be identical. Equal entries are not always repeated. Inconclusive results are not listed. Calls of active or inactive are those of the source. Calls come from the whole dose curve; as a rule, active = well fitted curve in the direction sought with a large enough effect in the repeat runs; inconclusive = weak or mixed curves; inactive = no such curve, though single readings can be large; an effect the other way counts as inactive or inconclusive.

Assays:
[1] = A CellTox Green Cytotoxicity Assay to monitor cytotoxicity in HEK293 cells - 40 hour (AID 1224871); note: nearly all actives have a fitted effect of over 45% in size
Summary of the method: (§1)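 HEK293 cells premixed with CellTox Green dye were seeded at 600 cells/well and left 5 h at 37 C/5% CO2 before pin transfer of 23 nL compound in DMSO. Fluorescence from dye bound to dead-cell DNA was read during 40 h treatment.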

[2] = qHTS RealTime-Glo MT Cell Viability Assay in HEK293 cells - 16 hour (AID 1224872); note: top concentration of the series differs between compounds; nearly all actives have a fitted effect of over 50% in size
Summary of the method: (§2)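 Nonlytic real-time viability readout: viable cells convert prosubstrate to NanoLuc substrate, giving luminescence proportional to live cell number. HEK293, 600 cells/well, compound added after 5 h, continuous culture at 37 C.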

[3] = qHTS RealTime-Glo MT Cell Viability Assay in HepG2 cells - 8 hour (AID 1224873); note: nearly all actives have a fitted effect of over 55% in size
Summary of the method: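 Real-time viability: cells seeded at 600 per well together with NanoLuc and cell-permeant prosubstrate, compounds added after 5 h incubation. Luminescence tracked at 0, 8, 16, 24, 32 and 40 h of exposure.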

[4] = qHTS RealTime-Glo MT Cell Viability Assay in HEK293 cells - 40 hour (AID 1224874); conditions: RealTime-Glo luminescence; max response: stronger effect = lower value; note: nearly all actives have a fitted effect of over 50% in size
Summary of the method: (§3)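 HEK293 cells mixed with RealTime-Glo reagents (NanoLuc plus cell-permeant prosubstrate) at 600 cells/well, preincubated 5 h at 37 C/5% CO2, then given 23 nL compound in DMSO. Nonlytic luminescence from viable cells was read at 0, 8, 16, 24, 32 and 40 h.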

[5] = A CellTox Green Cytotoxicity Assay to monitor cytotoxicity in HEK293 cells - 24 hour (AID 1224875); note: series mostly up to about 77 µM; nearly all actives have a fitted effect of over 45% in size
Summary of the method: as §1

[6] = A CellTox Green Cytotoxicity Assay to monitor cytotoxicity in HepG2 cells - 16 hour (AID 1224876); note: nearly all actives have a fitted effect of over 45% in size
Summary of the method: (§4)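 HepG2 cells were seeded together with the CellTox Green dye at 600 cells/well, left 5 h at 37 C/5% CO2, then given compounds in DMSO. Fluorescence from dye bound to dead-cell DNA was read repeatedly over 40 h of treatment at 37 C.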

[7] = A CellTox Green Cytotoxicity Assay to monitor cytotoxicity in HepG2 cells - 24 hour (AID 1224878); note: nearly all actives have a fitted effect of over 45% in size
Summary of the method: as §4

[8] = A CellTox Green Cytotoxicity Assay to monitor cytotoxicity in HepG2 cells - 40 hour (AID 1224879); note: nearly all actives have a fitted effect of over 40% in size
Summary of the method: as §4

[9] = qHTS RealTime-Glo MT Cell Viability Assay in HEK293 cells - 0 hour (AID 1224880)
Summary of the method: as §3

[10] = A CellTox Green Cytotoxicity Assay to monitor cytotoxicity in HEK293 cells - 32 hour (AID 1224881); note: nearly all actives have a fitted effect of over 40% in size
Summary of the method: as §1

[11] = A CellTox Green Cytotoxicity Assay to monitor cytotoxicity in HepG2 cells - 0 hour (AID 1224882); note: nearly all actives have a fitted effect of over 35% in size
Summary of the method: as §4

[12] = A CellTox Green Cytotoxicity Assay to monitor cytotoxicity in HepG2 cells - 32 hour (AID 1224883); note: nearly all actives have a fitted effect of over 50% in size
Summary of the method: as §4

[13] = A CellTox Green Cytotoxicity Assay to monitor cytotoxicity in HEK293 cells - 8 hour (AID 1224884); note: nearly all actives have a fitted effect of over 35% in size
Summary of the method: as §1

[14] = qHTS RealTime-Glo MT Cell Viability Assay in HepG2 cells - 16 hour (AID 1224885); note: nearly all actives have a fitted effect of over 50% in size
Summary of the method: (§5)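 Luminescence read-out: viable HepG2 cells reduce a prosubstrate to a NanoLuc substrate, giving a signal proportional to live cell number. Reads taken at 0, 8, 16, 24, 32 and 40 h of compound exposure at 37 C.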

[15] = qHTS RealTime-Glo MT Cell Viability Assay in HEK293 cells - 24 hour (AID 1224886)
Summary of the method: as §2

[16] = qHTS RealTime-Glo MT Cell Viability Assay in HEK293 cells - 8 hour (AID 1224887)
Summary of the method: as §3

[17] = A CellTox Green Cytotoxicity Assay to monitor cytotoxicity in HEK293 cells - 16 hour (AID 1224888); note: nearly all actives have a fitted effect of over 35% in size
Summary of the method: as §1

[18] = qHTS RealTime-Glo MT Cell Viability Assay in HepG2 cells - 0 hour (AID 1224889); note: nearly all actives have a fitted effect of over 50% in size
Summary of the method: as §5

[19] = A CellTox Green Cytotoxicity Assay to monitor cytotoxicity in HepG2 cells - 8 hour (AID 1224890); note: nearly all actives have a fitted effect of over 45% in size
Summary of the method: as §4

[20] = qHTS RealTime-Glo MT Cell Viability Assay in HepG2 cells - 32 hour (AID 1224877); note: nearly all actives have a fitted effect of over 55% in size
Summary of the method: as §5
% is set by controls: 0 for no effect and ±100 for the full control effect.

C[C@@H]1CCN(C(=O)[C@H](CCCN=C(N)N)NS(=O)(=O)c2cccc3c2NC[C@H](C)C3)[C@@H](C(=O)O)C1
inactive: Potency [1] | Potency [2] | Potency [3] | max response [4] 4.96% | Potency [5] | Potency [6] | Potency [7] | Potency [8] | Potency [9] | Potency [10] | Potency [11] | Potency [12] | Potency [13] | Potency [14] | Potency [15] | Potency [16] | Potency [17] | Potency [18] | Potency [19]

CC(=O)N(CC(O)CO)c1c(I)c(C(=O)NCCO)c(I)c(C(=O)NCC(O)CO)c1I (stereo not given)
inactive: Potency [1] | Potency [2] | Potency [3] | max response [4] 9.14% | Potency [5] | Potency [6] | Potency [20] | Potency [7] | Potency [8] | Potency [10] | Potency [11] | Potency [12] | Potency [13] | Potency [14] | Potency [15] | Potency [16] | Potency [17] | Potency [18] | Potency [19]

CO[Si](CCCOCC1CO1)(OC)OC (stereo not given)
inactive: Potency [1] | Potency [2] | Potency [3] | max response [4] 0.892% and 6.22% | Potency [5] | Potency [6] | Potency [20] | Potency [7] | Potency [8] | Potency [10] | Potency [11] | Potency [12] | Potency [13] | Potency [14] | Potency [15] | Potency [16] | Potency [17] | Potency [18] | Potency [19]

C=CCOCC(CC)(CO)COCC=C
inactive: Potency [1] | Potency [2] | Potency [3] | max response [4] 5.04% | Potency [5] | Potency [6] | Potency [7] | Potency [8] | Potency [9] | Potency [10] | Potency [11] | Potency [12] | Potency [13] | Potency [14] | Potency [15] | Potency [16] | Potency [17] | Potency [18] | Potency [19]

CCSC(=O)N(CC(C)C)CC(C)C
inactive: Potency [1] | Potency [2] | Potency [3] | max response [4] 5.8% | Potency [5] | Potency [6] | Potency [7] | Potency [8] | Potency [9] | Potency [10] | Potency [11] | Potency [12] | Potency [13] | Potency [14] | Potency [15] | Potency [16] | Potency [17] | Potency [18] | Potency [19]

CC(C)=CCCC(C)CC(=O)O (stereo not given)
inactive: Potency [1] | Potency [2] | Potency [3] | max response [4] 2.41% | Potency [5] | Potency [6] | Potency [7] | Potency [8] | Potency [9] | Potency [10] | Potency [11] | Potency [12] | Potency [13] | Potency [14] | Potency [15] | Potency [16] | Potency [17] | Potency [18] | Potency [19]

CC(=O)Nc1c(I)cc(I)c(C(=O)O)c1I
inactive: Potency [1] | Potency [2] | Potency [3] | max response [4] 7.77% | Potency [5] | Potency [6] | Potency [20] | Potency [7] | Potency [8] | Potency [10] | Potency [11] | Potency [12] | Potency [13] | Potency [14] | Potency [15] | Potency [16] | Potency [17] | Potency [18] | Potency [19]

N[C@H](C(=O)O)c1ccc(O)cc1
inactive: Potency [1] | activity change, negative = cytotoxicity [2] 4.17% [at 15.8 µM] | viability change, negative = cytotoxic [3] 0.244% [at 15.8 µM] | max response [4] 2.28% | activity change [5] 0.19% [at 15.8 µM, stronger effect = higher value] | cytotoxicity increase [6] -12.1% [at 15.8 µM] | activity change, negative = cytotoxic [20] 3.27% [at 15.8 µM] | cytotoxicity [7] -8.13% [at 15.8 µM] | cytotoxicity increase [8] -4.58% [at 15.8 µM] | Potency [10] | cytotoxicity [11] -7.08% [at 15.8 µM] | cytotoxicity increase [12] -6.23% [at 15.8 µM] | cytotoxicity increase [13] 0.0185% [at 15.8 µM] | activity change, negative = cytotoxic [14] 1.01% [at 15.8 µM] | activity change, negative = cytotoxicity [15] 1.77% [at 15.8 µM] | activity change, negative = cytotoxicity [16] 4.01% [at 15.8 µM] | activity change [17] 0.584% [at 15.8 µM, stronger effect = higher value] | activity change, negative = cytotoxicity [18] 1.28% [at 15.8 µM] | cytotoxicity increase [19] -9.51% [at 15.8 µM]

CC/C=C\CC/C=C/CO
inactive: Potency [1] | Potency [2] | Potency [3] | Potency [5] | Potency [6] | Potency [20] | Potency [7] | Potency [8] | Potency [9] | Potency [10] | Potency [11] | Potency [12] | Potency [13] | Potency [14] | Potency [15] | Potency [16] | Potency [17] | Potency [18] | Potency [19]

CO/N=C(/C(=O)N[C@@H]1C(=O)N2C(C(=O)OCOC(=O)C(C)(C)C)=C(C)CS[C@H]12)c1csc(N)n1
inactive: Potency [1] | Potency [2] | Potency [3] | Potency [5] | Potency [6] | Potency [20] | Potency [7] | Potency [8] | Potency [9] | Potency [10] | Potency [11] | Potency [12] | Potency [13] | Potency [14] | Potency [15] | Potency [16] | Potency [17] | Potency [18] | Potency [19]
